The values below come from paper PMC10726135, “HNF4α isoforms regulate the circadian balance between carbohydrate and lipid metabolism in the liver”.

The full ranking holds about 18,000 sequences; the median of “log2 normalized intensity” is about 0.39, and the highest 2% start at about 6.6. This excerpt belongs to a sample that is enriched for the highest values.

The target in the assay is T1, HNF4alpha2 (COS-7 nuclear extract) (Homo sapiens, UniProt P41235 1-474).
T1 sequence: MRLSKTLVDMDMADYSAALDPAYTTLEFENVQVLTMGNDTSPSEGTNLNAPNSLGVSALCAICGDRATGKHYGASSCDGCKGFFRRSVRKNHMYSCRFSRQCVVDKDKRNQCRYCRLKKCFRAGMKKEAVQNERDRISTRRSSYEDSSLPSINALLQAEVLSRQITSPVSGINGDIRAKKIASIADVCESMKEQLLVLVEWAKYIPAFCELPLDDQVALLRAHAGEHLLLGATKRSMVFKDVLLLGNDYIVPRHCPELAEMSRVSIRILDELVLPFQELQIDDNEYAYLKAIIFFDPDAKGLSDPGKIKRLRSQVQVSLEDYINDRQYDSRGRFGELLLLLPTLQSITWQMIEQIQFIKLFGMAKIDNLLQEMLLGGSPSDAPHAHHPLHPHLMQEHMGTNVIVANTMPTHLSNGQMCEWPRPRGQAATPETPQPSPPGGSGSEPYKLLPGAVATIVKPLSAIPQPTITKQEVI
Description: protein-binding microarray; COS-7 nuclear extract on double-stranded Agilent 4x180k PBM; binding buffer, salt, pH and temperature not given in the material; high values mean tight binding. To be noted: chain copies: 2; label: 3' end of strand 1 on the slide; dsDNA, one strand shown. A digest of the protocol:
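COS-7 cells were transiently transfected by CaPO4 with an expression vector for a human HNF4α isoform, and nuclear extracts were prepared from them. The extracts were applied to a custom Agilent SurePrint G3 4x180k array of double-stranded ~60-nt oligonucleotides, with ~44,000 test sequences spotted in quadruplicate. An Agilent G2565CA scanner imaged bound HNF4α at 2-µm resolution. Binding signal is the background-corrected, normalized gProcessedSignal from Agilent software.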
For the sequence “CTTCCCAGCTGCTGGTCAAAGGGCATTACTGCCTAGGGAGATTAGAGTATCGGTCGA”, the binding signal was 4.94 log2 normalized intensity.
Regarding “AAGACTTTGGACTTTGGACCTGAGGCTTTTGCCTAGGGAGATTAGAGTATCGGTCGA”, the binding signal is 9.84 log2 normalized intensity.
“TGTAACTAACAACTGACCTTGCAGGCCAGGGCCTAGGGAGATTAGAGTATCGGTCGA”: the binding signal turned out to be -0.838 log2 normalized intensity.
As to “CAAGAGTGACCTTTGCTCCAGTTCCCAATAGCCTAGGGAGATTAGAGTATCGGTCGA”, the binding signal was 6 log2 normalized intensity.
The value for “GCAAGCTTGACCTTTGATCCAGGCTCAGTGGCCTAGGGAGATTAGAGTATCGGTCGA” was 7.48 log2 normalized intensity.
The value for “ATAGCAAAAGTGACCTTTGCTCCAGTTCCCGCCTAGGGAGATTAGAGTATCGGTCGA” was 7.8 log2 normalized intensity; that for “CCATGGTAAGAACTACAGTTGACCTTTGAAGCCTAGGGAGATTAGAGTATCGGTCGA” was 7.38 log2 normalized intensity; that for “CCCTCCCTAAATCCAGAGGTATTTGGCCCAGCCTAGGGAGATTAGAGTATCGGTCGA” was 1.59 log2 normalized intensity.
The value for “CCCTCCCCCCACTCAAAATAGGAGTTAAGGGCCTAGGGAGATTAGAGTATCGGTCGA” was 2.45 log2 normalized intensity; that for “TTACCCTGCAGTGTGACCTTTGCCTTCTTGGCCTAGGGAGATTAGAGTATCGGTCGA” was 7.49 log2 normalized intensity; that for “GATGTTCTACACTGCTTACCCTGCAGTGTGGCCTAGGGAGATTAGAGTATCGGTCGA” was 0.052 log2 normalized intensity.
As to “AGAATCATCTTTGAGCTGGATGACCTTTGTGCCTAGGGAGATTAGAGTATCGGTCGA”, the binding signal stood at 7.46 log2 normalized intensity.
As to “TGGCACCTGAAGCTGCCCTTTGCACATGCCGCCTAGGGAGATTAGAGTATCGGTCGA”, the binding signal was 4.08 log2 normalized intensity.
Take “GTGCCCTCATAAGAGACTTTGCCCTTTTTTGCCTAGGGAGATTAGAGTATCGGTCGA”: the binding signal was found to be 5.63 log2 normalized intensity.
The value for “TAAGAGCTATCAATGACCCATGTTTGCCCTGCCTAGGGAGATTAGAGTATCGGTCGA” was 3 log2 normalized intensity.
For “CACCCCCATGCAAGTTCCCACAGAGCCCACGCCTAGGGAGATTAGAGTATCGGTCGA”, the binding signal was 4.54 log2 normalized intensity.
Turning to “CCCATCCAAAGGTCAGCAATCTCAAAGACTGCCTAGGGAGATTAGAGTATCGGTCGA”, the binding signal is 2.36 log2 normalized intensity.
Consider “CCAGTTCTTTTGACCTTTGCCTCATTCTTAGCCTAGGGAGATTAGAGTATCGGTCGA”, for which the binding signal was 6.03 log2 normalized intensity.
On to “TACATTGGACAACTGTACTTTGGACTGGGGGCCTAGGGAGATTAGAGTATCGGTCGA”, for which the binding signal is 5.99 log2 normalized intensity.
For “CTTTGCTCCCACCCTGCAATTCCCCTGGGCGCCTAGGGAGATTAGAGTATCGGTCGA”, the binding signal is 3.29 log2 normalized intensity.
Under “GATGTTGGGAGGAGTGGACTTTGATCTCAGGCCTAGGGAGATTAGAGTATCGGTCGA” stands 8.9 log2 normalized intensity.
The value for “GCCAACAACTAGGGCAAAGGTTAGCTTGGAGCCTAGGGAGATTAGAGTATCGGTCGA” was 4.27 log2 normalized intensity; that for “GTGAGTGGACTTTGGTCCTGGTCAGACTTGGCCTAGGGAGATTAGAGTATCGGTCGA” was 5.76 log2 normalized intensity.
With “GGATGCCCTTTGACCTCTGCTTCCTGCTACGCCTAGGGAGATTAGAGTATCGGTCGA”, the binding signal came out at 5.58 log2 normalized intensity.
As to “CTCTAGGGTAGATAAGGATGGATCAAAGGAGCCTAGGGAGATTAGAGTATCGGTCGA”, the binding signal was -0.461 log2 normalized intensity.
Take “TTACTATAGGTTCTACTCTCCCCAGTTCAAGCCTAGGGAGATTAGAGTATCGGTCGA”: the binding signal worked out at 3.24 log2 normalized intensity.
Regarding “CCTCGCCTATGGTATGTATGGAATGTCACTGCCTAGGGAGATTAGAGTATCGGTCGA”, the binding signal is 1.63 log2 normalized intensity.
For the sequence “CCACAGAATCGCCCCACCCTGCCTGGGTAGGCCTAGGGAGATTAGAGTATCGGTCGA”, the binding signal stood at 1.35 log2 normalized intensity.
Under “TCACCCTCTCCACCCCCATGCAAGTTCCCAGCCTAGGGAGATTAGAGTATCGGTCGA” stands 5.26 log2 normalized intensity; under “CACCACTAGGAAACTGACCTTTGCTCATGAGCCTAGGGAGATTAGAGTATCGGTCGA”, 6.73 log2 normalized intensity; under “TCCAAAATACGACCTTTGGACAGGGTGACGGCCTAGGGAGATTAGAGTATCGGTCGA”, 6.8 log2 normalized intensity.
In the case of “TGGGCACTGTCCTAGGTGCTGAAGATGCAAGCCTAGGGAGATTAGAGTATCGGTCGA”, the binding signal worked out at -0.724 log2 normalized intensity.
With “CCCGGCAGATCAGGGTCAGGCTGTGGTACGGCCTAGGGAGATTAGAGTATCGGTCGA”, the binding signal turned out to be 0.662 log2 normalized intensity.
Take “CCAGTTTTCCCAAAGGAGCTTTATTGGTTCGCCTAGGGAGATTAGAGTATCGGTCGA”: the binding signal was found to be 1.5 log2 normalized intensity.
Under “GTGTGCAATTAGAGCAAAGGTTACTGCAGAGCCTAGGGAGATTAGAGTATCGGTCGA” stands 2.62 log2 normalized intensity; under “GTGCTCCCTCCCCCTGCATGAACCTTTGCTGCCTAGGGAGATTAGAGTATCGGTCGA”, 3.19 log2 normalized intensity; under “TTCTGCCTTATCAGCGGCCCTGTGCTGCCCGCCTAGGGAGATTAGAGTATCGGTCGA”, 0.0914 log2 normalized intensity.
On to “CTTTATCTAGATAAGTTTATTTACTTATGTGCCTAGGGAGATTAGAGTATCGGTCGA”, for which the binding signal is 1.49 log2 normalized intensity.
For the sequence “AATCGACCTTTAGCACCGTAAGAGAGTATTGCCTAGGGAGATTAGAGTATCGGTCGA”, the binding signal was 3.82 log2 normalized intensity.
Consider “CAAAGCATAGCAAGAGTGACCTTTGCTCCAGCCTAGGGAGATTAGAGTATCGGTCGA”, for which the binding signal stood at 8.97 log2 normalized intensity.
Under “AGCTGGACTTTGAACTTCATGTGTGGTGCAGCCTAGGGAGATTAGAGTATCGGTCGA” stands 6.21 log2 normalized intensity; under “ATCTCCAGATAAGACTTTGGACTTTGGACCGCCTAGGGAGATTAGAGTATCGGTCGA”, 11.6 log2 normalized intensity; under “CAAGAATACGGATTCTTAAGGGCAAAGGTTGCCTAGGGAGATTAGAGTATCGGTCGA”, 5.88 log2 normalized intensity.
